# Glioma ERSR ind = inducers of ER stress response in human glioma cells | U87-MG GRP78 promoter luciferase reporter, 16 h | Potency, µM, inactives show top-dose activation, most hits filed as activators | actives 0.02% (n = 420,000); note: series mostly up to about 76 µM; % of control where 0% means no effect; nearly all actives have a fitted effect of over 35% in size
#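 Stably transfected U87-MG human glioma cells carrying a GRP78-based luminescent sensor were seeded at 1000 cells/well, pin-dosed with compounds and incubated 16 h. Luciferase reagent was then added, and end-point luminescence was read after 10 min at room temperature.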
# PTHR1 agonist = PTHR1 (human) receptor agonism | AID 743266 | HEK293 GP2 PTHR1 cells, GloSensor cAMP luminescence, 1 h | Potency, µM (titrated, usually from 115 µM), inactives show top-dose activation, actives largely listed as activators | Q03431 | actives 0.075% (n = 410,000); note: nearly all actives have a fitted effect of over 55% in size
# Target sequence (Q03431 whole entry, looked up): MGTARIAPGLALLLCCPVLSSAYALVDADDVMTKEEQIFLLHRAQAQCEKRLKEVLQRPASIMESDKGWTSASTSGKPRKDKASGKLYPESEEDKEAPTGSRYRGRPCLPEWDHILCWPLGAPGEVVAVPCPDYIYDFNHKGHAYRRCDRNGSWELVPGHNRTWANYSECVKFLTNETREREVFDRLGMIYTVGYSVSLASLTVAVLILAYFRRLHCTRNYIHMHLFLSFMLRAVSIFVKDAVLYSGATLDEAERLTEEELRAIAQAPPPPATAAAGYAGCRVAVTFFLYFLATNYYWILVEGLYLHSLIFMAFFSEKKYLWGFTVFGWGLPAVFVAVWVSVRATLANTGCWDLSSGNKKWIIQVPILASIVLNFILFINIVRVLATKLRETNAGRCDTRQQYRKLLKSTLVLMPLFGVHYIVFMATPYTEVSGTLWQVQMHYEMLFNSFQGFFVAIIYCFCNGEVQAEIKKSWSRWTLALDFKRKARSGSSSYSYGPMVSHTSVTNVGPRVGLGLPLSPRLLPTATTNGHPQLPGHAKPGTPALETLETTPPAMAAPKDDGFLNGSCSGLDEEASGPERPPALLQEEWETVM
#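 HEK-293-derived GP2 cells expressing PTHR1 and a GloSensor cAMP reporter, 3,000/well, plated overnight, given luciferin plus IBMX (each 0.5 mM as added) for 1 h at 37 °C, then compound for 1 h at 37 °C. Luminescence was read after 15 min at room temperature.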
# 12-LOX inh = ALOX12 (human) lipoxygenase inhibition; purified 12hLO, xylenol orange hydroperoxide absorbance; actives 1.1% (n = 580,000); Potency, µM (top dose mostly 108 µM), for the others: top-dose activity change, negative = inhibition, actives largely listed as inhibitors; P18054; AID 1671190; note: % is set by controls: 0 for no effect and ±100 for the full control effect
#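 Purified human 12hLO at 150 nM in 25 mM Hepes, 0.01% Triton X-100, pH 7.0, preincubated 15 min at room temperature with compound. Reaction started with 40 uM arachidonic acid, 30 min at room temperature. Hydroperoxide measured by Fe-xylenol orange, 573/405 nm absorbance ratio.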
# GLP-1R agonist = agonists of human GLP-1 receptor. AID 624172. HEK293 GLP-1R CRE-luciferase, luminescence, 4-6 h; cells express a hypersensitive GLP-1R form. actives 0.007% (n = 380,000). Potency, µM (top dose mostly 45.6 µM), for inactives: at the highest dose activation, most hits filed as activators. P43220; note: % of control where 0% means no effect
# GLP-1R inv ag = inverse agonists of human GLP-1 receptor. HEK293 GLP-1R CRE-luciferase, luminescence, 24 h; GLP-1R form is constitutively active. Potency, µM (highest dose often 38.3 µM), for inactives: top-dose activity change, negative = inhibition, usual class: inhibitors. P43220. actives 1.6% (n = 410,000); note: % is set by controls: 0 for no effect and ±100 for the full control effect; nearly all actives have a fitted effect of over 55% in size
#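 Constitutively active GLP-1R drives a cAMP-responsive luciferase in stably transfected HEK293 cells; test compounds are added after overnight (12 h) attachment and left 24 hr, and signal loss in luminescence marks inhibition.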
# GLS inhibitor = blocks human kidney-isoform glutaminase activity; O94925; GLS enzymatic activity, qHTS titration; Potency, µM (doses to about 45.5 µM), for the others: at the highest dose activity change, negative = inhibition, most hits filed as inhibitors; actives 0.21% (n = 410,000); note: % is set by controls: 0 for no effect and ±100 for the full control effect
#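 Two-point fluorescence kinetic (t0, 30 min RT) for hKGA; glutamate detected via glutamate oxidase–HRP–Amplex Red. Substrate: 1 mM L-glutamine solution; buffer 45 mM KH2PO4, pH 8.2.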
# The depositor's hits bear a star; i = inactive; ? = inconclusive; . = no result shown; ! = a repeat was not active; [ ] = another dose, or the depositor's remark. This is a sample that favours compounds with a hit; in the whole collection about 2.3% have one here. Calls come from the whole dose curve; as a rule, active = well fitted curve in the direction sought with a large enough effect; inconclusive = small, poorly fitted or top-dose-only effect, or another doubt; inactive = no such curve, though single readings can be large; an effect the other way counts as inactive or inconclusive. Potency is the fitted concentration of half-maximal effect.
SMILES,Glioma ERSR ind,PTHR1 agonist,12-LOX inh,GLP-1R agonist,GLP-1R inv ag,GLS inhibitor
c1ccc(OCc2nnc3sc(-c4ccccc4)nn23)cc1,.,.,8.91µM*,.,.,.
COc1ccc(S(=O)(=O)c2c(C)c(NS(=O)(=O)c3ccccc3)cc(C)c2O)cc1,-2.2%,-4.3%,9.2%,5.3%,?,3.16µM*!
CN(C)CCCN(C(=O)c1cc(-c2cccs2)nc2ccccc12)c1nc2c(F)cccc2s1,-11.0%,i,-19.0%,2.8%,?,2.3%
S=c1[nH]nc(COc2ccc(Cl)cc2)n1Cc1ccco1,3.4%,-29.0%,39.8µM*,12.3%,?,8.9%
Cn1cc(CN2CCCC(C(=O)c3cc(F)ccc3F)C2)c2ccccc21 (configuration not stated),-2.8%,i,-16.8%,11.2%,?,-3.9%
COn1c(=O)c(=O)n(O)c2ccccc21,-3.5%,5.9%[57.5 µM],-10.3%,2.0%,16.1%,14.5%
CC(C)CCNc1nc2ccccc2nc1NS(=O)(=O)c1ccc(F)cc1,.,.,-0.4%,.,.,.
CC(C)(C)c1cc(C(=O)OCCN2CCCCC2)cc(C(C)(C)C)c1,.,.,7.08µM*,.,.,.
Fc1ccc(-c2cnc(COc3ccc(-c4nnco4)cc3)o2)cc1,.,.,-23.1%,.,.,.
CCN(CC)c1ccc(NC(=O)c2ccccc2Br)cc1S(=O)(=O)Nc1ccccc1OC,-2.2%,i,35.5µM*,4.2%,?,-8.0%
Clc1nssc1=Nc1ccc(Br)cc1,2.0%,-28.1%,3.98µM*,-7.7%,-1.7%[0.307 µM],?
CC(/C=C1\SC(=S)N(CCC(=O)Nc2ccccc2O)C1=O)=C\c1ccccc1,-3.6%,i,-12.6%,-13.4%,5.62µM*,5.4%
Cc1c(CC(=O)NC2CC2)c(=O)oc2cc(O)c(Cl)cc12,.,.,-6.6%,.,.,.
COCCNc1nc(-c2cc(C)c(C)cc2C)cs1,7.7%,-6.9%,-17.6%,4.3%,?,12.6µM*
O=C(CSc1n[nH]c(-c2cc(Br)ccc2O)n1)N1CCCCC1,.,.,52.2%,.,.,.
C=CCN(CC=C)C(=S)NC(=O)c1ccc(C)c(Br)c1,-5.2%,i,?,-2.7%,3.16µM*,-13.8%
O=C(CN1CCN(c2ccc(O)cc2)CC1)N1CCc2ccccc21,1.7%,-6.9%,?,7.0%,?,8.91µM*
Cc1cccc(N2CCN(C(=O)c3ccc(CS(=O)c4cccc(Cl)c4)o3)CC2)c1C (configuration not stated),-6.1%,-26.8%,?,.,1µM*,2.7%
CO/N=C(/C(=O)N[C@@H]1C(=O)N2C(C(=O)O)=C(CSc3nnnn3C)CS[C@H]12)c1csc(N)n1,-4.9%,.,.,-4.7%,.,1.7%
O=C(CN1CCCC1)N/N=C/c1c(O)ccc2ccccc12,-5.4%,-4.1%,-1.4%,-5.9%,2.82µM*,13.3%
COc1ccc(-c2ccc(=O)n(CCNC(=O)Cc3ccc(Cl)cc3)n2)cc1,.,.,31.9%,.,.,.
Cc1ccc(NC(=O)Cc2coc3ccc(C(C)C)cc23)cc1Cl,-5.1%,-82.1%,-21.7%,.,?,-1.6%
CCCCn1c2ccc(F)cc2c2nnc(SCCN(CC)CC)nc21,-4.0%,-34.2%,-26.8%,7.9%,20.6%,-14.9%
O=C(COc1cccc(-n2cnnn2)c1)NC1CCCC1,.,.,11.9%,.,.,.
O=C(C=Cc1cccc(O)c1)c1ccccc1O,-4.6%,-20.5%,?,11.9%,?,22.6%
SMILES,Glioma ERSR ind,PTHR1 agonist,12-LOX inh,GLP-1R agonist,GLP-1R inv ag,GLS inhibitor
CCNS(=O)(=O)c1ccc(NC(=O)c2cccc(NC(=O)C(CC)CC)c2)cc1,.,.,-13.3%,.,.,.
COc1ccc(C(=O)N2c3ccc(C)cc3C(C)(c3ccccc3)CC2(C)C)cc1 (configuration not stated),-2.6%,-31.9%,-14.7%,.,10µM*,-6.0%
Cc1cccc(-c2ccc(CN)cc2)c1,.,.,81.3%[176 µM],.,.,.
O=C1CCCN1CCCNC(=S)Nc1ccc(Nc2ccccc2)cc1,-0.5%,-20.6%,-7.3%,-1.2%,-5.0%,17.8µM*
Cn1c(N)c(C(=O)COC(=O)c2ccccc2C(=O)c2ccc(Cl)cc2)c(=O)n(C)c1=O,3.5%,-6.3%,15.5%,14.0%,11.2µM*,-10.5%
CN(CCOc1ccc(Cl)cc1)C(=O)c1cc(-c2ccco2)nc2ccccc12,-6.5%,-33.0%,?,1.7%,10µM*,5.2%
c1ccc(-c2ccnc(NCC3OCCc4ccccc43)n2)nc1 (configuration not stated),.,.,107.0%,.,.,.
O=C(O)c1ccc(N/N=C/c2c(F)cccc2Cl)cc1,-17.3%,-40.0%,66.3%,-4.6%,5.01µM*,11.7%
COc1ccc(-c2noc(CSc3nc4ccc(Cl)cc4o3)n2)cc1,.,.,-5.0%,.,.,.
COc1ccc(Cl)cc1NS(=O)(=O)c1ccc(OC)c(OC)c1,0.3%,-22.5%[57.5 µM],0.0%,-8.4%,-2.0%,24.5%
COc1ccc2nc(-c3ccc4c(c3)OCO4)cc(C(=O)NCCN3CCOCC3)c2c1,.,.,39.8µM*,.,.,.
O=C1C2C3C=CC(C3)C2C(=O)N1CCN1CCN(S(=O)(=O)c2ccc3ccccc3c2)CC1 (configuration not stated),-0.9%,-82.1%,2.8%,-3.6%,11.2µM*,1.9%
CC(c1ccccc1)N1CCC(CNC(=S)Nc2cccc(Cl)c2)C1 (configuration not stated),-0.1%,i,?,4.3%,3.16µM*,19.1%
O=C(c1cc(=O)c2ccccc2o1)N(Cc1ccccc1)Cc1ccccc1,.,.,3.1%,.,.,.
C/C(CC(=O)Nc1ccc(Cl)c(C(F)(F)F)c1)=N\NC(N)=S,-3.5%,i,?,1.9%,10µM*,?
Cc1cc(C)cc(CN2CCC(Oc3ccc(C(=O)N4CCCC4)cc3)CC2)c1,-3.9%,?,10.4%,1.0%,10µM*,-1.4%
O=C(Cc1ccccc1)Nc1ccccc1Sc1ccccc1,-2.3%,-30.0%,-1.7%,2.5%,11.2µM*,-9.2%
CC1=C(NC(=O)c2ccc(Cl)cc2)C(c2c[nH]c3ccccc23)n2ncnc2N1 (configuration not stated),.,.,4.8%,.,.,.
Cc1c(C(=O)NCc2coc(-c3cccs3)n2)cccc1[N+](=O)[O-],.,.,-18.6%,.,.,.
CCOC(=O)N1CCC(N(CCN(C)C)C(=S)Nc2cc(C)ccc2C)CC1,-2.3%,i,12.4%,-2.5%,-25.5%,4.4%
CCc1ccc(NC(=O)c2cc(-c3ccc[nH]3)n[nH]2)cc1,.,.,28.2µM*,.,.,.

# Assay outcomes: PubChem BioAssay, National Center for Advancing Translational Sciences (NCATS)
